Sa RN4220 lethal: S. aureus RN4220 growth inhibition; OD600, 16 h; inhibition, % (concentration not given with the values); 0.33% of 330,000 active; AID 1259311; in the data active = inhibition above about 85%
PrPC TRFRET: cell surface PrPC inhibition, primary TR-FRET screen | TR-FRET read-out | inhibition, % at 13.8 µM | 0.43% of 370,000 active | AID 720596 | P04156; in the data active = inhibition above about 24%
VHR inh abs: DUSP3 (human) phosphatase inhibition; inhibition, % at 13.3 µM; AID 1654; 0.52% of 290,000 active; P51452; recombinant VHR phosphatase, pNPP absorbance; in the data active = inhibition above about 50%
Target sequence (P51452 whole entry, looked up): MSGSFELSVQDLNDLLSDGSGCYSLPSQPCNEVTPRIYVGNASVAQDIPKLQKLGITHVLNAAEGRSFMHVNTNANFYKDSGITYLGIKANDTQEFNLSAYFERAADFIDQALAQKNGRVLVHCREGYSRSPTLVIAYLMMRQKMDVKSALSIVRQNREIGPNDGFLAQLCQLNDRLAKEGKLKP
ugtP null kill: compounds lethal to S. aureus RN4220 ugtP deletion mutant | OD600 growth, 16 h | growth inhibition, % (concentration not given with the values) | 0.54% of 330,000 active; in the data active = growth inhibition above about 68%
PfHsp40 yeast: rescue of PfHsp40-mediated yeast toxicity; growth rescue, % at 12.5 µM; 0.68% of 340,000 active; AID 504582; S. cerevisiae expressing PfHsp40, growth rescue, ATP luminescence; in the data active = growth rescue above about 28%, passing the limit was not always enough; inconclusive = no clear call, values can overlap the other calls;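 also: yeast W303a lacking pdr1 and pdr3 grown in galactose medium; growth measured after three days at 30 °C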
Of the large screens only hits and unclear results are named; the others gave an inactive call; ! = a repeat was not active. A selection: hits, their analogues and other compounds. The true share with any hit is near 1.8%.

CCC(C)C1CNC(=S)N1CCc1cc(C(F)(F)F)cc(C(F)(F)F)c1 (centres undefined)	none (no result: PrPC TRFRET, VHR inh abs, PfHsp40 yeast)
Clc1ccc(OCCn2cnc3ccccc32)c(Cl)c1	PfHsp40 yeast 28.4
O=C(Cn1c(/C=C/c2ccccc2)nc2ccccc21)Nc1ccc(F)cc1	VHR inh abs 51
O=C(NN=Cc1ccc[nH]1)c1ccc2c(c1)OCO2	none (no result: PrPC TRFRET, VHR inh abs, PfHsp40 yeast)
Cc1ccc(NC2=C(NC(=O)c3ccccc3)C(=O)c3ccccc3C2=O)cc1Cl	Sa RN4220 lethal 86, ugtP null kill 88
Cc1cc(C)nc(-n2nc(C)c(Sc3ccc(F)cc3)c2N)n1	PfHsp40 yeast 88.5
COC(=O)C1=C(c2c(C)noc2C)CC2CCC1N2C(=O)NCCCOC(C)C (centres undefined)	none (no result: PrPC TRFRET, VHR inh abs, PfHsp40 yeast)
Cc1ccc(O)c(C=Nc2cc(C)ccc2O)c1	none (no result: PrPC TRFRET)
O=C(O)c1cccc(-c2ccc(C=NNC(=O)C3COc4ccccc4O3)o2)c1 (centres undefined)	none (no result: PrPC TRFRET, VHR inh abs, PfHsp40 yeast)
Cc1cc(C=c2sc3nc4ccccc4n3c2=O)c(C)n1-c1ccc(C(=O)O)cc1	ugtP null kill 100 (no result: PrPC TRFRET, VHR inh abs, PfHsp40 yeast)
COc1ccc(C=NNC(=O)C(=CNc2nccc(C)n2)NC(=O)c2ccccc2)cc1	none (no result: PrPC TRFRET, VHR inh abs, PfHsp40 yeast)
CC(=NNC(=O)c1ccccc1)c1cccc(Br)c1	none (no result: PrPC TRFRET, VHR inh abs, PfHsp40 yeast)
CC(C)(C)c1cc[n+](/C(C(=S)Nc2ccccc2F)=C(/[O-])c2ccc3c(c2)OCCO3)cc1	none
COc1ccc(C(=O)Nc2ccnn2C2CCN(C3CCC3)CC2)cc1	VHR inh abs 52
S=C(NC1CC1)N1CCN(c2ccc(Cl)cc2)CC1	none
Cc1cc(NS(=O)(=O)c2ccc(NC(=O)NC3CCCCC3)cc2)no1	none
O=S1(=O)CCOCC(Cc2ccccc2)N1Cc1ccc(F)cc1 (centres undefined)	none (no result: PrPC TRFRET, VHR inh abs, PfHsp40 yeast)
Cn1nc(C(F)(F)F)c(C=NOCc2c(Cl)cccc2Cl)c1Cl	ugtP null kill 93 (no result: PrPC TRFRET, VHR inh abs, PfHsp40 yeast)
CCOc1cc(C(=O)NCCN2C(=O)S/C(=C\c3cccnc3)C2=O)cc(OCC)c1OCC	VHR inh abs 53 (no result: Sa RN4220 lethal, ugtP null kill)
CC1(C)c2[nH]c3ccccc3c2CC2C(=O)N(Cc3ccco3)C(=O)N21 (centres undefined)	none (no result: PrPC TRFRET, VHR inh abs, PfHsp40 yeast)
O=C(NCc1ccccc1F)Nc1ccc([N+](=O)[O-])cc1	VHR inh abs 56
COc1cccc(/C=N/Nc2nccnc2Cl)c1O	PfHsp40 yeast 88 (no result: Sa RN4220 lethal, ugtP null kill)
COC(=O)C1=C(C)N=c2sc(=Cc3cccs3)c(=O)n2C1c1ccc(F)cc1 (centres undefined)	none (no result: PrPC TRFRET, VHR inh abs, PfHsp40 yeast)
CC1(C)CC[C@]2(C(=O)O)CC[C@]3(C)C(=CCC4[C@@]5(C)CCC(O)C(C)(C)C5CC[C@]43C)C2C1 (some centres undefined)	ugtP null kill 91.3! (no result: PrPC TRFRET, VHR inh abs, PfHsp40 yeast)
O=C(Nc1cccc(Cl)c1)N1CCc2ccccc2C1	PfHsp40 yeast 44
CC(/C=C/c1ccco1)=N\NC(=O)c1cc(Cl)ccc1O	PfHsp40 yeast 75 (no result: Sa RN4220 lethal, ugtP null kill)
c1ccc(-c2nc3nonc3nc2-c2ccccc2)cc1	Sa RN4220 lethal 97, ugtP null kill 98
CC(C(=O)NCC1CC1)C1C[C@]1(C)C(NC(=O)OCc1ccccc1)c1ccccc1 (some centres undefined)	none (no result: PrPC TRFRET, VHR inh abs, PfHsp40 yeast)
CCOc1ccc2[nH]c(=O)c(CN(Cc3cccnc3)C(=O)Nc3ccccc3OC)cc2c1	none
COc1ccc(-c2sc3ccccc3c2-c2ccc(OCCN(C)C)cc2)cc1	Sa RN4220 lethal 101, ugtP null kill 100 (no result: VHR inh abs)
Cc1ccc(OC(=O)CCN2C(=O)c3ccccc3C2=O)cc1C	ugtP null kill 90
O=C(c1ccc(Cl)cc1Cl)N1CCC(c2nc3c(nnn3Cc3ccco3)c(=O)[nH]2)CC1	none
O=C(CN(c1ccccc1)S(=O)(=O)c1ccccc1)NN=Cc1ccco1	none (no result: PrPC TRFRET, VHR inh abs, PfHsp40 yeast)
Cc1ccc(C(=O)NNC(=O)CCCN2C(=O)C(=Cc3ccccc3Cl)SC2=S)cc1	none (no result: PrPC TRFRET, VHR inh abs, PfHsp40 yeast)
Cc1c(C=CC(=O)c2ccc(C(C)C)cc2)cnn1C	none (no result: PrPC TRFRET, VHR inh abs, PfHsp40 yeast)
CC(C)Oc1cccc(C(=O)NC(=S)Nc2cccc(NC(=O)c3ccccc3Cl)c2)c1	none
Cc1cccc(NC(=O)C(=O)NNC(=O)c2ccc(C(C)(C)C)cc2)c1	VHR inh abs 52.0 (no result: Sa RN4220 lethal, ugtP null kill)
COc1cc(/C=N/Nc2ncc(C(F)(F)F)cc2Cl)cc(OC)c1O	none (no result: Sa RN4220 lethal, ugtP null kill)
c1ccc(COc2ccc(OCCOCCn3cncn3)cc2)cc1	none
CC/C(=N\Nc1ccc([N+](=O)[O-])cc1)c1ccccc1	PfHsp40 yeast 430 (no result: Sa RN4220 lethal, PrPC TRFRET, ugtP null kill)
Clc1ccc2ccc3cccnc3c2n1	none
CCCCNc1c(-c2ccc(SC(C)CC)cc2)nc2ccccn12 (centres undefined)	PfHsp40 yeast 209.2 (no result: Sa RN4220 lethal, VHR inh abs, ugtP null kill)
